Marburg entry inh – inhibitors of Marburg virus binding or cell entry; Marburg virus pseudotyped entry inhibition, cell reporter; Potency, µM (titrated, usually from 37.8 µM), inactives show top-dose activity change, negative = inhibition, most hits filed as inhibitors; 300,000 compounds, 1.8% hits; AID 540276; calls by dose curve; tested in HEK293 cells; also: potency is read from the fitted curve at half-maximal effect; % is scaled to controls: 0 for no effect and ±100 for the full control effect
HCV inh – blocks hepatitis C virus; Huh7.5.1 HCVcc-Cre infection, luciferase reporter, 44 h; AID 651820; Potency, µM (doses to about 41.8 µM), for inactives: at the highest dose activity change, negative = inhibition, most hits filed as inhibitors; 340,000 compounds, 3.4% hits; active = well fitted inhibition curve with a large enough effect; inconclusive = small, poorly fitted or top-dose-only effect, or another doubt; inactive = no such curve, though single readings can be large or run the other way; also: potency is read from the fitted curve at half-maximal effect; % is scaled to controls: 0 for no effect and ±100 for the full control effect
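Luciferase read-out (15 sec integration) after a 15 min room-temperature substrate step quantifies HCVcc-Cre infection. Cells, 1,000 per well, had compound added 4 h post-plating, then virus at ~0.5 moi, and were cultured 44 h.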
FMDV inh – antivirals against foot and mouth disease virus. Potency, µM (titrated, usually from 57.9 µM), for the others: top-dose activity change, negative = inhibition, actives largely listed as inhibitors. FMDV antiviral cell-based qHTS. 410,000 compounds, 1.2% hits. AID 1159524; calls by dose curve; tested in HEK293T cells; also: read-out not given here; potency is read from the fitted curve at half-maximal effect; % is scaled to controls: 0 for no effect and ±100 for the full control effect; nearly all actives have a fitted effect of over 45% in size
SARS PLP yeast – blocks SARS-CoV papain-like protease in a yeast assay; S. cerevisiae expressing SARS-CoV PLpro, growth rescue; 330,000 compounds, 0.19% hits; Potency, µM (doses to about 32.9 µM), inactives show top-dose activity, positive = growth rescue, hits mostly activators; calls by dose curve; also: potency is read from the fitted curve at half-maximal effect; 0% is about no effect; nearly all actives have a fitted effect of over 55% in size
LASV entry inh – blocks Lassa virus binding to or entry into cells. Lassa virus pseudotype entry inhibition, cell reporter. Potency, µM (top dose mostly 37.9 µM), for the others: at the top dose activity change, negative = inhibition, hits mostly inhibitors. 300,000 compounds, 1.2% hits. AID 540256; calls by dose curve; tested in HEK293 cells; also: potency is read from the fitted curve at half-maximal effect; % is scaled to controls: 0 for no effect and ±100 for the full control effect; nearly all actives have a fitted effect of over 50% in size
HCMV antiviral – inhibitors of human cytomegalovirus | HFF cells, HCMV-luciferase reporter, 72 h; stronger effect = lower value | activity change, negative = inhibition, % at 57.5 µM | 410,000 compounds, 4.5% hits | AID 1259415; in the data active = activity change below about -60%; inconclusive = no clear call, values can overlap the other calls; inactive = above about -39%; also: % is scaled to controls: 0 for no effect and ±100 for the full control effect
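Two-dose cell screen: HFF monolayers treated with compounds and infected with luciferase-expressing HCMV at 1 PFU/cell, 72 h at 37C, then lysed for luciferase measurement.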
An asterisk follows results filed as active; ? = inconclusive; nt = no result shown; + = active, no number; [ ] = another dose, or the depositor's remark. Rows were chosen to be rich in hits. Some 8% of all compounds tested hit in one or more screens of this group.

SMILES | Marburg entry inh | HCV inh | FMDV inh | SARS PLP yeast | LASV entry inh | HCMV antiviral
CC(C)(C)n1nc2c(c1NC(=O)c1cc([N+](=O)[O-])ccc1Cl)CS(=O)(=O)C2 | nt | 1% | ? | -2% | nt | +
CCOc1ccccc1-n1nnc(-c2nsc(NC(=O)c3ccc(C)cc3)n2)c1C | nt | nt | ? | nt | -24%[46.1 µM] | -75*
O=C1c2ccccc2C(=O)C1c1ccnc2ccccc12 | 7.3µM* | -9% | -55% | -19% | ? | -17
Cc1nc2ccccc2nc(C)c1=NOCc1cccc(F)c1 | ? | -6% | ? | 0% | 2.8µM* | ?
Cc1ccc(NC(=O)c2cc(-n3cnnc3)ccc2Cl)cc1 | 14% | ? | 15% | -13% | 10% | 5
CCC(=O)n1nc(NCc2ccccc2OC)nc1NCc1ccccc1OC | ? | 11µM* | ? | -10% | ? | 0
COc1ccc(CNC(=O)c2ccc3c(Cl)c4c(nc3c2)CCCC4)c(OC)c1 | 8%[46.1 µM] | nt | -21% | nt | ? | ?
CCOC(=O)N1CCC(NC(=O)CSCc2nc(-c3ccccc3Cl)oc2C)CC1 | -14%[46.1 µM] | -28% | -22% | -1% | ? | -22
CC(=O)Nc1ccc(NC(=O)CSc2nnc(-c3cccs3)n2N)cc1 | 18%[46.1 µM] | 17% | -6% | -1% | 11% | -3
CNNC(=S)Nc1ccc(Cl)cc1 | 16%[46.1 µM] | -1% | -2% | -2% | -26% | -4
N/C(=N\OC(=O)c1cccc(Cl)c1)c1ccccn1 | 3.7µM* | -5% | -57% | -95% | 7.9µM* | 9
O=C(NCc1cccnc1)c1cc(C2CCCN(S(=O)(=O)c3cccc4cccnc34)C2)on1 (stereo unspecified) | nt | nt | -19% | nt | nt | -8
Fc1ccc(C(NCCc2ccccc2)c2nnc(-c3ccccc3Cl)o2)cc1 (stereo unspecified) | ? | nt | 19% | nt | -26%[46.1 µM] | -5
COc1ccc(NC(=S)NCCc2ccccc2)c(OC)c1 | 1% | 22µM* | -3% | ? | -1% | 6
NS(=O)(=O)c1ccc(CCNc2nccn(-c3cccc(C(F)(F)F)c3)c2=O)cc1 | nt | nt | -25% | nt | -1%[46.1 µM] | -11
CCOc1ccc(C(NC(=O)CC)c2c(O)ccc3ccccc23)cc1 (stereo unspecified) | nt | 15% | 12% | 7% | nt | 23
Cc1nc(C)c(-c2csc(Nc3ccccn3)n2)s1 | nt | 8.9µM* | -24% | -21% | nt | -20
Cc1ccc(S(=O)(=O)NCc2ccccc2NS(=O)(=O)c2ccc(C)cc2)cc1 | nt | nt | 5% | nt | nt | -9
COc1cccc(NC(=O)Cn2c3ccc(OC)cc3c3nc4n(c(=O)c32)CCS4)c1 | nt | -18% | 4% | 9% | nt | -40
Cc1c(C(=O)N2CCC(Cc3ccccc3)CC2)sc2ncnc(NCc3ccccn3)c12 | nt | nt | -29% | nt | nt | nt
COc1ccc2c(c1)C1=C(CC2)C(c2ccc(C)cc2)NC(=S)N1 (stereo unspecified) | nt | 11µM* | -1% | -5% | nt | ?
Cc1ccc(CNc2oc(-c3ccco3)nc2S(=O)(=O)c2ccccc2)cc1 | -6% | ? | 14% | -46% | -8% | -31
CC(C)=CCC1(CC=C(C)C)C(=O)C(C(=O)c2ccccc2)=C2OC(C)(C)CCC2(CC=C(C)C)C1=O (stereo unspecified) | -6%[14.2 µM] | nt | nt | nt | nt | nt
CCOC(=O)C1CCCN(C(=S)NC(=O)/C=C/c2ccc(F)cc2)C1 (stereo unspecified) | nt | -15% | 34% | 6% | nt | -82*
CC1=C(C(=O)OCC(C)C)C(c2ccsc2)C2=C(CCCC2=O)N1 (stereo unspecified) | 5% | 2% | -22% | 12% | -4% | -78*
SMILES | Marburg entry inh | HCV inh | FMDV inh | SARS PLP yeast | LASV entry inh | HCMV antiviral
Cc1ccc(S(=O)(=O)c2c(Nc3cc(F)ccc3F)sc(C(=O)c3ccc(F)cc3)c2N)cc1 | ? | nt | ? | nt | ? | -65*
CC1(C)CC(=O)C=C(c2ccc(-c3cnc4ccccc4c3)cc2)C1=O | nt | nt | -36% | nt | nt | -71*
COc1ccc(S(=O)(=O)CCC(=O)N2CCN(c3ccc([N+](=O)[O-])cc3)CC2)cc1 | nt | ? | ? | 7% | nt | ?
Cc1ccc(-c2nc3c(c(=O)[nH]c(=O)n3CC(C)C)n2CC(C)C)cc1[N+](=O)[O-] | ? | ? | -27% | -5% | ? | -62*
CCCn1c(Cc2ccccc2)n[nH]c1=S | -2% | 6% | 10% | -4% | 18% | 47
CCCCC(=O)Nc1ccc2c(c1)nc(CCN1CCN(c3ccccn3)CC1)n2C | nt | -6% | -7% | 0% | nt | -81*
O=C(Cc1cc(=O)oc2cc(O)ccc12)NN=Cc1ccc(N(CCCl)CCCl)cc1 | 4.5µM* | -14% | -26% | nt | ? | ?
CCOc1ccc(-c2nn(-c3ccccc3)cc2C2NC(=O)NC(C)=C2C(=O)OC(C)C)cc1 (stereo unspecified) | ? | nt | -5% | nt | -23%[46.1 µM] | -67*
COc1cccc(Cn2c(=O)cnc3cnc(N4CCN(C)CC4)nc32)c1 | nt | nt | -5% | nt | nt | nt
CCCCOC(=O)c1c(N)n(-c2ccc(OC)cc2OC)c2nc3ccccc3nc12 | 6%[46.1 µM] | nt | -17% | nt | 15%[46.1 µM] | -12
ON=C1c2ccccc2-c2cc(Br)ccc21 | 16% | ? | 0% | nt | 1% | -64*
Cc1ccc(C(=O)N2CC=C(c3ccccc3)CC2)o1 | 0%[46.1 µM] | 11µM* | 1% | -10% | -3% | -37
Cc1ccc2[nH]c(O)c(N=NC(=O)C3CC3c3ccccc3)c2c1Br (stereo unspecified) | 1% | -1% | -13% | -12% | ? | ?
Nc1nc(-c2ccc(-c3ccccc3)cc2)cs1 | ? | 10µM* | 9% | -28% | -27%[46.1 µM] | -1
Cc1cccc(C)c1-n1c(=O)c2nc3ccccc3nc2c2ccccc21 | nt | nt | nt | nt | nt | -96*
O=C(N/N=C/c1ccccc1)c1ccco1 | ? | -2% | 60% | -2% | ? | 56
N#C/C(=C\c1c(Cl)cccc1Cl)c1nc2ccccc2[nH]1 | ? | -26% | -18% | -7% | ? | -70*
Cc1cc(C(=O)N/N=C/c2ccc[nH]2)no1 | 2% | ? | 12% | -27% | 28% | -20
COc1cccc(Cn2cccc(NC(=O)Nc3ccc(C#N)cc3)c2=O)c1 | ? | 4µM* | 18µM* | -6% | ? | -66*
OCC1OC(Oc2c[nH]c3ccccc23)C(O)C(O)C1O (stereo unspecified) | nt | 18% | -24% | -1% | nt | -98*
Cc1ccccc1Nc1nc(N)nc(COC(=O)c2cccn2C)n1 | -5% | ? | 52% | -3% | ? | 21
Cc1cc(/C=C(\C#N)C(=O)Nc2ccc(F)cc2)c(C)n1-c1ccc(N2CCOCC2)c([N+](=O)[O-])c1 | ? | ? | ? | 2% | -34% | -79*

Screening data from PubChem BioAssay.
